Results as given in PubChem BioAssay AID1211 (NMMLSC, 2008).
The source made the active and inactive calls. No rule for the calls is given here.

Molecular target: Estrogen receptor (Homo sapiens) (UniProt P03372)
Experiment: ERalpha ligand binders by competition, primary screen, cell-based, Cos7 ERalpha-GFP, flow cytometry (AID 1211);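 also: 0% = DMSO vehicle wells and 100% = no E2-Alexa633 signal left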
Conditions: fluorescent ligand competition, at 10 µM, active compounds read high

Estrogen receptor (Homo sapiens), sequence (P03372 whole entry, looked up): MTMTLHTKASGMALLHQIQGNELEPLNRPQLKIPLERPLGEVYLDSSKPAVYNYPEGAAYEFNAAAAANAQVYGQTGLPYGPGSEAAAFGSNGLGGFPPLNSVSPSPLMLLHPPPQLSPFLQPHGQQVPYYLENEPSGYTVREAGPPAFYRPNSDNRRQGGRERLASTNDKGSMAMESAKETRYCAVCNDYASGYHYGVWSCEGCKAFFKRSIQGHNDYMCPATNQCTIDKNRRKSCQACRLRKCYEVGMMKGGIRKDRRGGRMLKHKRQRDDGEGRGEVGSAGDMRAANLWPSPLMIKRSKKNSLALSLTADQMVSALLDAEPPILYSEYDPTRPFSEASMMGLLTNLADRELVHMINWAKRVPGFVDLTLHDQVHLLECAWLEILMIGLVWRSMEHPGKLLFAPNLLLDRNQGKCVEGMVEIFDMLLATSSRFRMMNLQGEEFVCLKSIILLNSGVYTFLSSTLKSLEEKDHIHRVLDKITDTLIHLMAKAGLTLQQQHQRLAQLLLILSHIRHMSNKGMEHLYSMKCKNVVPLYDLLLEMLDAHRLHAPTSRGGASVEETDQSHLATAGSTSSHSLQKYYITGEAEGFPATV

Inhibition of ligand binding, active:
Fc1ccc2c(c1)C1C=CCC1C(c1cc3c(cc1Br)OCO3)N2 (stereo not drawn) 84%

Inhibition of ligand binding, inactive:
COc1cccc(C2NCCc3cc(OC)c(OC)cc32)c1 (stereo not drawn) 10%
COc1ccc2[nH]c3c(c2c1)CCNC3=O 21%
COc1cc(C2C(C#N)=C(N)Oc3cc(C)oc(=O)c32)cc2c1OCO2 (stereo not drawn) 9%
Nc1ccc2nc3n(c(=O)c2c1)CCC3 34%
CCCCc1cc(=O)oc2c(C)c(O)ccc12 0%
CC(=O)Oc1ccc2c(c1)CCC1C2C(O)CC2(C)C(=O)CCC12 (stereo not drawn) 15%
Oc1ccc(C=Nc2ccc(N3CCOCC3)cc2)c(O)c1 30%
O=[N+]([O-])c1cc(/C=N/N2CCN(C3c4ccccc4-c4ccccc43)CC2)ccc1Cl 21%
CCOc1cc2c(c([N+](=O)[O-])c1)NC(c1ccc(Br)cc1)C1CC=CC21 (stereo not drawn) 0%
COc1ccc(NS(=O)(=O)c2ccc3c(c2)[C@H]2C=CC[C@H]2[C@@H](c2ccc(F)cc2)N3)cc1 14%
Clc1ccc2c(c1)[C@H]1OCC[C@H]1[C@@H](c1ccco1)N2 0%
Cc1nn(-c2ccc(Cl)cc2)c2sc(C(=O)N3CCN(c4ccccn4)CC3)cc12 50%
O=c1oc2c(CN3CCCC3)c(O)ccc2c2c1CCC2 0%
COc1cc([N+](=O)[O-])cc2c1NC(c1ccccc1Cl)C1CC=CC21 (stereo not drawn) 0%
CCc1cc2c3c(c(=O)oc2cc1OC)CCCC3 0%
CC1CCCC(C)N1Cc1c(O)ccc2c3c(c(=O)oc12)CCC3 (stereo not drawn) 13%
CCCOc1cc2oc(=O)c3c(c2cc1CC)CCCC3 0%
COc1ccc2c(c1)C1OCCC1C(c1ccco1)N2 (stereo not drawn) 46%
CCSc1nc2c(cnn2-c2ccc(C)cc2)c(=O)[nH]1 22%
Cc1ccccc1-n1nc(-c2ccc(N)cc2)cc1N 7%
COc1cc(C2C3C(C)N(C)C(=O)N(C)C3N(C)C(=O)N2C)ccc1O (stereo not drawn) 0%
COc1ccc(C2CC(=O)Nc3ccccc3S2(=O)=O)cc1OC (stereo not drawn) 0%
COc1ccc(OC)c(C2Nc3c(Cl)ccc(C(=O)O)c3C3C=CCC32)c1 (stereo not drawn) 0%
COc1cc(NC(=O)c2cccs2)c(C(=O)OCC(=O)NC(=O)NCc2ccccc2)cc1OC 24%
CCC(Oc1ccc2c3c(c(=O)oc2c1C)CCC3)C(=O)OC (stereo not drawn) 15%
CC1CCN(Cc2c(O)ccc3c4c(c(=O)oc23)CCC4)CC1 0%
C=CCSC1=N/C(=C\C=C\c2ccco2)C(=O)S1 0%
O=c1c(C(c2ccc(O)cc2)c2c(O)nc3n(c2=O)CCS3)c(O)nc2n1CCS2 7%
C=CCn1c(COc2ccccc2F)nnc1SCC(=O)NC(=O)NCc1ccco1 11%
COCCCn1c(Cc2csc(Nc3cccc(Cl)c3)n2)nnc1SCC(=O)OC1CCCCC1 37%
O=c1cc(CSc2nnnn2-c2ccccc2)nc(Nc2ccc(F)cc2)[nH]1 26%
CCc1cc2c3c(c(=O)oc2cc1OCC(=O)O)CCCC3 10%
O=c1oc2cc(O)ccc2c2c1CCCC2 7%
Cc1cc(C(C)CO)cc(C(C)(C)C)c1O (stereo not drawn) 21%
Cc1ccc2c(c1C)NC(C(=O)O)C1CC=CC21 (stereo not drawn) 0%
COc1ccc(NC2=CC(c3cccc(OC)c3)N(c3ccc(OC)cc3)C2=O)cc1 (stereo not drawn) 48%
COc1cc2c3c(c1)/C(=C1/SC(NC(C)=O)=NC1=O)C(=O)N3C(C)(C)C=C2C 29%
